The record followed here is PubChem BioAssay.

The test system of assay [1] is XIP peptide (Xip251-270) binding. Nature of the assay: small-molecule binders of XIP peptide, primary screen, biochemical, small-molecule microarray, fluorescence 635/667 nm, 0.1 µg/mL protein (AID 1182). As to conditions: fluorescent protein binding, 635 nm, higher = more signal, called active from +8 up or from −8 down.
The next assay deals with XIP peptide (Xip251-270). Nature of the assay: small-molecule binders of XIP peptide, primary screen, biochemical, small-molecule microarray, fluorescence 635/667 nm, 0.5 µg/mL protein (AID 1183). As to conditions: small-molecule microarray binding, fluorescence 635 nm; higher = more signal.
Assay [2] in a line: Plasmodium falciparum growth inhibition, primary screen, strain 3D7, DAPI fluorescence, 100 nL (AID 1184).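 Also: parasites grown inside human red blood cells in medium with human serum.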 As to conditions: P. falciparum 3D7 growth, 3 d, higher = more signal.
Assay [3] concerns the target Homeobox protein Hox-A13 (Mus musculus) (UniProt Q62424). Nature of the assay: inhibitors of HoxA13-DNA binding, primary screen, biochemical, fluorescence polarization, labeled oligonucleotide (AID 1185). As to conditions: 15 min, higher = more signal, called active from +8 up or from −8 down.
Assay [4] is described as follows: inhibitors of hydroxyurea-induced Chk1 phosphorylation, primary screen, imaging, HeLa, phospho-Chk1 antibody, percent positive cells (AID 1186). As to conditions: hydroxyurea-induced phospho-Chk1 immunofluorescence imaging, higher = more signal.
A short description of assay [5]: inhibitors of hydroxyurea-induced Chk1 phosphorylation, primary screen, imaging, HeLa, phospho-Chk1 nuclear intensity (AID 1187). As to conditions: hydroxyurea-induced phospho-Chk1 immunofluorescence imaging, higher = more signal.

Calls of active or inactive are those of the source. Unless noted, no rule for the calls is given here.

Homeobox protein Hox-A13 (Mus musculus), sequence (Q62424 whole entry, looked up): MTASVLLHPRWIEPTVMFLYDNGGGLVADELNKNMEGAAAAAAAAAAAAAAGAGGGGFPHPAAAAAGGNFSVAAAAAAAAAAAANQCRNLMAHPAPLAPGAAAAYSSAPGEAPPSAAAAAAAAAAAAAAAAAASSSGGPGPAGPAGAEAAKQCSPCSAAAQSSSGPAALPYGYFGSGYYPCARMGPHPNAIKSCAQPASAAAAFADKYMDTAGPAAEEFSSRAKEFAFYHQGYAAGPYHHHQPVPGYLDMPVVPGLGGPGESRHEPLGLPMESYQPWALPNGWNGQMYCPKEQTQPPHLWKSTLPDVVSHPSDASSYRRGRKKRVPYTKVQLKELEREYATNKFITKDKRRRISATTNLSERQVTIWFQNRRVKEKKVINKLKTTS

Turning to `COc1ccc(CCNC(=O)[C@@H]2c3ccccc3C(=O)N(Cc3ccc(OC(F)(F)F)cc3)[C@H]2c2ccc(CO)cc2)cc1`, the values for the composite z-score (in assay [1]; in the assay on XIP peptide (Xip251-270)) were 0.987 (inactive) and 0.486, respectively. Also, the z-score in assay [2] is -0.756; in assay [3] it was -4.53 (inactive); in assay [4], -0.232 (inactive); in assay [5], -0.312 (inactive).

`CC(C)N1C(=O)[C@@]2(c3ccc([N+](=O)[O-])cc3)CC(=O)N(CC34CC5CC(CC(C5)C3)C4)[C@@H]2c2ccc(CO)cc21`: the composite z-score in assay [1] was -0.43 (inactive); in the assay with XIP peptide (Xip251-270), 0.52. Also, the z-score is 0.115 in assay [2], -0.734 (inactive) in assay [3], 0.18 (inactive) in assay [4] and -0.0138 (inactive) in assay [5].

Consider `O=C(CS)NCCCCCCNC(=O)[C@@H]1C[C@@H]2C(=O)N3CCC[C@H]3C(=O)N2[C@@H]1c1ccc(O)cc1`, for which the composite z-score in assay [1] is 0.689 (inactive); in the assay with XIP peptide (Xip251-270), 0.422. Further, the z-score in assay [2] is 0.331; in assay [3] it was -3.65 (inactive); in assay [4], -0.0018 (inactive); in assay [5], 0.499 (inactive).

Regarding `COCCOC(=O)N1C(=O)[C@@]2(c3ccccc31)[C@H](C(=O)NC[C@H](O)c1ccccc1)[C@H]1C(=O)O[C@H](c3ccccc3)[C@H](c3ccccc3)N1[C@@H]2c1ccc(OCCO)cc1`, the composite z-score in assay [1] was 0.868 (inactive); with XIP peptide (Xip251-270), 0.645. The z-score was -2.02 in assay [2], -4.33 (inactive) in assay [3], -0.293 (inactive) in assay [4] and -0.262 (inactive) in assay [5].

In the case of `CCC(CC)C(O)C1C=CC2C(=O)N(c3ccccc3)C(=O)C2N1Nc1ccc(C#N)cc1` (configuration not stated), the composite z-score in assay [1] was 0.132 (inactive); with XIP peptide (Xip251-270), 0.799. Also, the z-score in assay [2] was 0.324; in assay [3], -1.39 (inactive); in assay [4], 0.288 (inactive); in assay [5] it was 0.192 (inactive).

Consider `CCCCCN1CC=CC23O[C@@H]4/C=C\CCC(C)OC(=O)C4[C@H]2C(=O)N(CCCCCO)[C@@H]3C1=O` (some centres not stated), for which the composite z-score in assay [1] is -0.263 (inactive); in the assay on XIP peptide (Xip251-270), 0.0185. Also, the z-score was -1.24 in assay [2], -4.05 (inactive) in assay [3], -0.464 (inactive) in assay [4] and 0.131 (inactive) in assay [5].

As for `C[C@H]1NC(=O)[C@H](Cc2ccccc2)NC(=O)[C@@]23C(=O)N[C@@H](Cc4ccccc4)C2[C@H](C)[C@@]2(C)O[C@H]2C3/C=C/C/C=C\CNC1=O` (some centres not stated), the results for the composite z-score (in assay [1]; with XIP peptide (Xip251-270)) were -0.325 (inactive) and -1.16, respectively. In addition, the z-score is -1.45 in assay [2], -5.77 (inactive) in assay [3], -0.227 (inactive) in assay [4] and 0.0899 (inactive) in assay [5].

Consider `CCCCCN1CC=CC23O[C@@H]4/C=C\CCCOC(=O)C4[C@H]2C(=O)N(CCCCCCO)[C@@H]3C1=O` (some centres not stated), for which the composite z-score in assay [1] was 0.403 (inactive); in the assay on XIP peptide (Xip251-270), -0.0516. Besides, the z-score was -1.13 in assay [2], -5.27 (inactive) in assay [3], -0.792 (inactive) in assay [4] and -0.702 (inactive) in assay [5].

For `CCOC(=O)C[C@H]1[C@H](OC(=O)c2ccccc2-c2ccccc2)[C@@H](NC(=O)c2ccc3ccccc3c2)c2cc(OCCCO)ccc2N1C(=O)c1ccc2ccccc2n1`, the composite z-score is 0.157 (inactive) in assay [1] and 0.171 in the assay with XIP peptide (Xip251-270). Moreover, the z-score in assay [2] was -0.34; in assay [3] it was -2.08 (inactive); in assay [4], 0.308 (inactive); in assay [5], -0.334 (inactive).

Turning to `C=CCN1C(=O)[C@]2(O[C@H](CCO)[C@@H]([Si](C)(C)c3ccc(OC)cc3)[C@@H]2C)c2cc(NC(=O)[C@H](C)O)ccc21`, the figures for the composite z-score (in assay [1]; in the assay with XIP peptide (Xip251-270)) were 1.46 (inactive) and 0.822, respectively. Further, the z-score in assay [2] was -2.74; in assay [3] it was -5.5 (inactive); in assay [4], 1.42 (inactive); in assay [5], 0.436 (inactive).

With `Cc1ccc(S[C@]2(C(=O)O)CC(=O)N(C3Cc4ccccc4C3)[C@@H]2c2ccc(CO)cc2I)cc1`, the composite z-score is -0.33 (inactive) in assay [1] and 0.464 in the assay on XIP peptide (Xip251-270). The z-score was -0.111 in assay [2], -2.79 (inactive) in assay [3], 0.229 (inactive) in assay [4] and 0.584 (inactive) in assay [5].

`COc1ccc(C(=O)Nc2cccc(CN3C(=O)[C@]4(O[C@H](CC(=O)N5CCC[C@H]5CO)[C@@H]([Si](C)(C)c5ccc(OC)cc5)[C@@H]4C)c4ccccc43)c2)cc1`: the composite z-score is 1.64 (inactive) in assay [1] and 0.687 in the assay with XIP peptide (Xip251-270). Also, the z-score in assay [2] was -1.34; in assay [3] it was -2.44 (inactive); in assay [4] it was -0.0977 (inactive); in assay [5], 0.131 (inactive).

Consider `O=C1C=CC(=O)[C@@H]2CC(COc3ccccc3)=C3[C@@H](CCc4ccccc4)OB(O)C[C@@H]3[C@H]12`, for which the composite z-score in assay [1] was -0.193 (inactive); in the assay on XIP peptide (Xip251-270) it was 0.433. Also, the z-score in assay [2] was -1.73; in assay [3] it was -5.92 (inactive); in assay [4] it was -0.042 (inactive); in assay [5], 0.528 (inactive).

Turning to `COC(=O)[C@@]1(Cc2ccccc2)N=C(c2ccc(OCCCO)cc2)O[C@H]1c1ccccc1N=[N+]=[N-]`, the composite z-score in assay [1] is 0.856 (inactive); in the assay on XIP peptide (Xip251-270) it was 0.887. Also, the z-score is -2.27 in assay [2], 0.459 (inactive) in assay [3], -0.48 (inactive) in assay [4] and -0.775 (inactive) in assay [5].

As to `COCCOC(=O)N1C(=O)[C@@]2(c3cc(C#Cc4ccc(OC)cc4)ccc31)[C@H](C(=O)N1CCN(c3ncccn3)CC1)[C@H]1C(=O)O[C@H](c3ccccc3)[C@H](c3ccccc3)N1[C@@H]2c1ccc(O)cc1`, the composite z-score in assay [1] is 0.0853 (inactive); in the assay with XIP peptide (Xip251-270), 0.481. Further, the z-score is -1.38 in assay [2], 0.261 (inactive) in assay [3], -0.0134 (inactive) in assay [4] and -0.454 (inactive) in assay [5].

For the molecule `CCCN1C(=O)[C@]2(COC(c3ccc(OCCCO)cc3)=N2)Cc2ccccc21`, the composite z-score in assay [1] is 1.71 (inactive); in the assay on XIP peptide (Xip251-270), 0.42. Also, the z-score in assay [2] is -0.755; in assay [3], -6.01 (inactive); in assay [4], -0.0155 (inactive); in assay [5] it was 0.239 (inactive).

In the case of `COC(=O)[C@@]1(Cc2ccc(OC)cc2)[C@H]2c3cc(C(=O)N4CCCC4)n(Cc4ccccn4)c3C[C@H]2CN1C(=O)c1ccccc1`, the composite z-score in assay [1] was -0.22 (inactive); in the assay on XIP peptide (Xip251-270), 0.329. Besides, the z-score was -1.43 in assay [2], -5.86 (inactive) in assay [3], 0.613 (inactive) in assay [4] and 0.451 (inactive) in assay [5].
